This excerpt belongs to a sample that is enriched for hits.
Dicer inh: inhibitors of human Dicer processing of pre-microRNA; z-score at 25 µM; AID 1347074; 47,000 tested, 6% active; cat-ELCCA pre-miR-21 Dicer processing, chemiluminescence; hits give high values; Q9UPY3; in the data active = z-score above about 3, passing the limit was not always enough;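 also: plate controls were vehicle for no effect and no enzyme for full effect; higher signal means more uncleaved substrate so more Dicer inhibition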
The depositor's hits bear a star.

SMILES | Dicer inh
O=C(c1ccncc1)N(c1cc2sc(=O)oc2c2ccccc12)S(=O)(=O)c1cccs1 | -5.51
CCc1ccc(S(=O)(=O)Nc2cccc(S(N)(=O)=O)c2)cc1 | -0.66
CC(C)(C)NC(=S)Nc1cccc(Cl)c1Cl | -0.55
CCOC(=O)c1ccc(Oc2nc(N(C)C)nc(N(C)C)n2)cc1 | 1.7
O=C(Nc1nc2n(n1)C(c1ccc(F)cc1)C=C(c1ccc(Cl)cc1)N2)c1cccs1 (centres undefined) | 17.1*
Cc1ccc(OC(=O)c2ccc(Cl)cc2[N+](=O)[O-])c([N+](=O)[O-])c1 | 2.51
CC1=CC(C)(C)N(C(=O)NC2CCCCC2)c2ccccc21 | 0.52
CCOC(=O)c1c(NCc2cc(OC)ccc2O)sc2c1CCC2 | 4.08*
Cn1nccc1C(=O)Nc1ccc(Cl)cc1 | -1.77
C=CCN1C(=O)C(O)(C(C)C(=O)c2ccccc2)c2ccccc21 (centres undefined) | -0.13
Cc1nn2c(-c3ccc4c(c3)OCO4)ccnc2c1-c1ccccc1 | -0.31
CCC1(c2cccc(OC)c2)CCCCN(C)C1=O (centres undefined) | -0.48
CC(=O)n1c2c(c3ccccc31)OC(N)=C(C#N)C2c1ccc(Cl)cc1 (centres undefined) | -0.43
CCOc1ccccc1C1C(C(=O)OC(C)C)=C(C)Nc2nnnn21 (centres undefined) | 4.49*
COc1ccc(-c2nnc3c4ccccc4c(C)nn23)cc1S(=O)(=O)N(C)CCO | 2.06
Cc1cccc(Nc2nc(-c3ccc(O)c(O)c3)cs2)n1 | 5.16*
O=C(O)c1cnn2c1NC(c1ccccc1)CC2C(F)(F)F (centres undefined) | 3.12*
Cc1ccc(S(=O)(=O)NC2=NCN(Cc3cccnc3)CN2)cc1 | 4.54*
COc1ccc(/C=C2/C(=O)Nc3ccccc32)cc1 | -0.18
COc1ccc(Nc2n[nH]c(N)n2)cc1 | 5.57*
CCCC1=C(C(=O)OCC)C(c2cc(OC)ccc2OC)n2c(nc3ccccc32)N1 (centres undefined) | 1.03
Cc1ccc(-c2nnc3c4ccccc4c(C)nn23)cc1S(=O)(=O)NCCN1CCOCC1 | 2.66
N#CC1=C(Cl)c2cc(Cl)ccc2SC1 | -0.31
C=C(C)Cn1c(SCCC)nc2sc3c(c2c1=O)CC(C)(C)OC3 | 4.28
CCOC(=O)c1ccccc1CSC(=N)N | 2.69
SMILES | Dicer inh
CC(C)(C)OC(=O)/C(C#N)=C/c1ccc(Cl)cc1 | 1.04
O=C1CC(c2ccccc2Cl)Nc2ccc3ccccc3c21 (centres undefined) | 1.82
FC(F)(F)c1cccc(NC(=S)Nc2cccc(C(F)(F)F)c2)c1 | 0.22
CCNc1nc2ccc(Cl)cc2nc1NCC | 4.63*
CS(=O)(=O)Nc1nc2n(n1)C(c1ccc(F)cc1)C=C(c1ccc(Cl)cc1)N2 (centres undefined) | 2.43
CN(C)S(=O)(=O)c1ccc(/C(O)=C2\C(=O)C(=O)N(CCN3CCOCC3)C2c2ccccc2)cc1 (centres undefined) | 0.79
CCOc1nc(-c2ccc(Cl)cc2)ccc1-c1noc(C(C)C)n1 | -0.6
Cc1ccc(NC(=O)CCC(=O)O)cc1 | -0.07
Cc1cc2n(n1)C(c1ccc(O)cc1)Nc1c(C)cccc1-2 (centres undefined) | 4.8*
Cn1c(=O)n(CC(=O)O)c(=O)c2c1nc1n2CCCN1c1cccc(Cl)c1 | 1.48
Cn1cnc2c(NCc3ccco3)ncnc21 | -1.5
CC(C)n1cc(/C(N)=N/OC(=O)c2ccccc2Cl)c(=O)n(Cc2ccccc2)c1=O | 0.85
CCOC(=O)N/N=C(\C)c1ccccc1-c1ccccc1/C(C)=N/NC(=O)OCC | -0.53
CC1=CC(C)=N/C1=C/c1c(O)[nH]c(=O)[nH]c1=O | -1.16
CCOC(=O)NNC1(C#N)CCSC1 (centres undefined) | 1.7
COc1cccc(C2=NN3C(C2)c2cc(Br)ccc2OC3c2ccncc2)c1 (centres undefined) | 6.71*
CCC(C)NC(=O)CN1C(=O)NC2NC(=O)NC21 (centres undefined) | 4.49*
CCOC(=O)c1c(C)nn(-c2ccc(NS(=O)(=O)c3c(C)noc3C)cc2)c1C | -0.11
O=C1CSC(=Nc2cc(Cl)c(Cl)cc2Cl)N1CCc1ccccc1 | 3.32*
O=C1CC(NCC2CCCO2)C(=O)N1c1ccc(F)cc1 (centres undefined) | -2.45
N#CCCN(CN1C(=O)C(=O)c2cc(Br)ccc21)C1CCCCC1 | -3.09
O=S(=O)(CCSc1cccs1)c1ccccc1 | 0.25
COC(=O)c1scc(S(=O)(=O)C(C)C)c1N/N=C(\C#N)C(=O)c1cccs1 | -0.24
CC(C)(C)C(=O)Nc1cccc(-c2nnco2)c1 | -0.52
Cc1cc2nc(NC3=NCN(Cc4ccc5c(c4)OCO5)CN3)nc(C)c2cc1C | 3.21*
SMILES | Dicer inh
C=CCNC(=O)CSc1nc(-c2ccco2)cc(C(F)(F)F)n1 | 0.27
Nc1cccc(C2=Nc3cccc4cccc(c34)N2)c1 | 3.18*
O=C(NCc1ccco1)c1cc2n(n1)C(C(F)(F)F)CC(c1ccc(Cl)cc1)N2 (centres undefined) | 2.94
NN(CCO)C(=S)Nc1ccc(OC(F)(F)F)cc1 | -1.72
Cc1cc(Br)ccc1NC(=S)Nc1c(C)cccc1Cl | 2.62
CC(C)(C)C(=O)O/N=C/c1ccc2c(c1)OCO2 | -1.45
Cc1cccc(NC(=O)c2ccc(Cl)cc2)n1 | 3.08*
Cc1ccc(-c2nc3ccccc3[nH]2)cc1 | 0.21
Cn1c(=O)c2c(nc(N3CCC(C(N)=O)CC3)n2Cc2ccccc2Cl)n(C)c1=O | -0.81
O=S(=O)(NNc1ccc(F)cc1F)c1ccc(Cl)cc1 | 0.75
Cc1nc(N)sc1-c1csc(Nc2ccc(Br)cc2)n1 | -1.58
Cc1nc([N+](=O)[O-])cn1CCc1noc(-c2ccc(F)cc2)n1 | 0.03
Cc1cc(N2C(=O)CC3(CCCC3)CC2=O)ccc1Br | 3.17*
Cc1cc(C)n2nc(SCC(=O)Nc3ccc(C(C)C)cc3)nc2n1 | -0.19
Cc1nc(C(F)(F)F)ccc1-c1nnc(SCc2c(F)cccc2Cl)o1 | -1.28
O=C(COc1ccc(Cl)cc1)Nc1ccc(Cl)cn1 | 0.71
CN1C/C(=C\c2ccccc2)C(=O)/C(=C/c2ccccc2)C1 | -1.55
COc1cc2ncnc(SCC(=O)NN)c2cc1OC | 2.23
CCC(=O)Nc1nc(NC(=O)CC)nc(-c2ccccc2C)n1 | 2.9
Cc1ccc2occ(C3Nc4ccccc4NC4=C3C(=O)CC(c3ccccc3Cl)C4)c(=O)c2c1 (centres undefined) | 2.26
O=C(CSc1n[nH]c(-c2ccccc2Cl)n1)c1ccc(O)c(O)c1 | 4.89*
CC(C)c1ccc(NCN2C(=O)c3ccccc3C2=O)cc1 | 2.84
Cc1ccc(C2=N/C(=C\c3cccs3)C(=O)O2)cc1[N+](=O)[O-] | -1.08
O=C(Oc1nsnc1N1CCOCC1)N1CCOCC1 | 3.1*
Cc1cc2n(n1)C(c1cccc(O)c1O)Nc1c(C)cccc1-2 (centres undefined) | 2.32
SMILES | Dicer inh
O=c1[nH]c(C2CC2)nc2c1CSCC2 | 1.32
C[n+]1cn(CC(O)COc2cccc(Cl)c2)c2ccccc21 (centres undefined) | -0.35
Cc1ccc(C(=O)CC2(O)C(=O)N(CCc3ccccc3)c3ccc(Cl)cc32)o1 (centres undefined) | 5.15*
Cc1cc(CN2C(=O)c3ccccc3S2(=O)=O)no1 | -1.32
CCOc1ccc(OCc2ccc(C(=O)NC(C)(C)C)o2)cc1 | 3.39*
COc1c(Cl)cc(Cl)c(OC)c1C(=O)NC(=O)Nc1c(Cl)cc([N+](=O)[O-])cc1Cl | -1.03
